Laboratory results as given in PubChem BioAssay (NCI).
This is part of a sample that, as a whole, favours compounds with a hit. Of some 83,000 tested, about 20% had one in any assay.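 Negative percent growth values reflect cell death: -40 means 40% of the cells present at the start died, and -100 means all died.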 The source made the active and inactive calls. The calls were made as follows: active = growth percent below 10; inactive = the rest.

Tests used:
Experiment in all cases: NCI-60 one-dose screen, 48 h (100 = growth as untreated, 0 = no growth, -100 = all killed)
Conditions in all cases: 10 µM unless noted
HCT-15 colon = system: HCT-15 colon
HT29 colon = system: HT29 colon
SNB-75 CNS = system: SNB-75 CNS
SNB-19 CNS = system: SNB-19 CNS
U251 CNS = system: U251 CNS
PC-3 prostate = system: PC-3 prostate
UACC-62 melanoma = system: UACC-62 melanoma
LOX IMVI melanoma = system: LOX IMVI melanoma
SK-MEL-28 melanoma = system: SK-MEL-28 melanoma

Measured: growth

CC(C)OCCCNCC(=O)Nc1ccc(S(=O)(=O)c2ccc(NC(=O)CNCCCOC(C)C)cc2)cc1
inactive: HCT-15 colon 120% | HT29 colon 27.4% | SNB-75 CNS 85.5% | SNB-19 CNS 103% | U251 CNS 85.6% | PC-3 prostate 87% | UACC-62 melanoma 107% | LOX IMVI melanoma 78.7% | SK-MEL-28 melanoma 99.9%

CCCCCCCC/C=C\CCCCCCCC(=O)Oc1cccc2cccnc12
inactive: HCT-15 colon 81.8% | HT29 colon 137% | SNB-75 CNS 149% | SNB-19 CNS 103% | U251 CNS 91% | PC-3 prostate 114% | UACC-62 melanoma 99.8% | LOX IMVI melanoma 79.8% | SK-MEL-28 melanoma 176%

COc1ccc(/C(C)=C(\c2ccc(Cl)cc2)c2ccc(OCCN3CCCCCC3)cc2)cc1F
inactive: HT29 colon 10% | SNB-75 CNS 75.6% | SNB-19 CNS 65.9% | U251 CNS 39.8% | PC-3 prostate 41% | UACC-62 melanoma 48.2% | SK-MEL-28 melanoma 26%
active: HCT-15 colon -23.9% | LOX IMVI melanoma -47%

CSc1ccc(Cl)c(C(=O)Nc2sccc2C(N)=O)c1
inactive: HCT-15 colon 98.8% | HT29 colon 118% | SNB-75 CNS 105% | SNB-19 CNS 80.6% | U251 CNS 94.3% | PC-3 prostate 83.8% | UACC-62 melanoma 81.1% | LOX IMVI melanoma 100% | SK-MEL-28 melanoma 102%

CC(=O)Nc1ccc2c(c1)Cc1c(F)cccc1-2
inactive: HCT-15 colon 108% | HT29 colon 111% | SNB-75 CNS 73.7% | SNB-19 CNS 107% | U251 CNS 107% | PC-3 prostate 88.4% | UACC-62 melanoma 98.9% | LOX IMVI melanoma 103% | SK-MEL-28 melanoma 117%

CNC(=O)c1cc(Oc2ccc3nc(Nc4cc(Cl)cc(Cl)c4)ccc3c2)ccn1
inactive: HCT-15 colon 41.4% | HT29 colon 15.3% | SNB-75 CNS 70.2% | SNB-19 CNS 75.2% | U251 CNS 58.2% | PC-3 prostate 40.3% | UACC-62 melanoma 44.7% | LOX IMVI melanoma 45.9% | SK-MEL-28 melanoma 61.4%

Cn1ccnc1C(=O)/C=C/c1ccc(C(=O)Nc2ccc(S(F)(F)(F)(F)F)cc2)cc1
inactive: HT29 colon 12% | SNB-75 CNS 12.2% | PC-3 prostate 17.4% | UACC-62 melanoma 53.5% | SK-MEL-28 melanoma 79.5%
active: HCT-15 colon 3.65% | SNB-19 CNS 9.4% | U251 CNS -6.93% | LOX IMVI melanoma -79.5%

O=S(=O)(NCCNc1cc(-c2c(-c3cccc(O)c3)nc3sccn23)ccn1)c1ccc(Br)cc1
inactive: HCT-15 colon 44.8% | HT29 colon 51% | SNB-75 CNS 26.3% | SNB-19 CNS 66.1% | U251 CNS 64.6% | PC-3 prostate 49.8% | UACC-62 melanoma 56.8% | LOX IMVI melanoma 61.6% | SK-MEL-28 melanoma 84.9%

CCc1c(C(=O)N[C@@H]2c3cc(Cl)ccc3CC[C@@H]2O)[nH]c(C)c1C(C)=O
inactive: HCT-15 colon 41.1% | HT29 colon 66.9% | SNB-75 CNS 76.4% | SNB-19 CNS 97.2% | U251 CNS 48.4% | PC-3 prostate 49.8% | UACC-62 melanoma 69.7% | LOX IMVI melanoma 50.9% | SK-MEL-28 melanoma 81.5%

COc1ccc(OC)c(/C=C2\COc3ccc(O)c(O)c3C2=O)c1
inactive: HT29 colon 33.7% | SNB-75 CNS 11.7% | SNB-19 CNS 33.9% | U251 CNS 19% | PC-3 prostate 26.6% | UACC-62 melanoma 28.9% | SK-MEL-28 melanoma 48.7%
active: HCT-15 colon 1.18% | LOX IMVI melanoma -63.1%

Cc1nc(Nc2ccc(NC(=S)Nc3ccccc3)cc2)c2ccccc2n1
inactive: HCT-15 colon 101% | HT29 colon 107% | SNB-75 CNS 104% | SNB-19 CNS 105% | U251 CNS 101% | PC-3 prostate 99.2% | UACC-62 melanoma 95.1% | LOX IMVI melanoma 97.9% | SK-MEL-28 melanoma 108%

COc1cc(NC(=O)c2cc(O)c(CC=C(C)C)c(O)c2)cc2c1O[C@]1(C)CC[C@@H](O)C(C)(C)[C@H]1C2
active: HT29 colon 5.24% | SNB-75 CNS -7.48% | UACC-62 melanoma -13.3%
inactive: HCT-15 colon 34.3% | SNB-19 CNS 44.9% | U251 CNS 13.4% | PC-3 prostate 21.5% | LOX IMVI melanoma 12.7% | SK-MEL-28 melanoma 18.8%

COc1ccc(/C=C2\COc3ccc(O)c(O)c3C2=O)c(OC)c1
inactive: HCT-15 colon 16.8% | HT29 colon 73.6% | SNB-75 CNS 57.7% | SNB-19 CNS 76% | U251 CNS 44.4% | PC-3 prostate 49.6% | UACC-62 melanoma 47.8% | LOX IMVI melanoma 30.7% | SK-MEL-28 melanoma 76.4%

Cc1[nH]c(-c2nc3ccccc3[nH]2)c(C)c1C(=O)N1CCOCC1
inactive: HCT-15 colon 95.5% | HT29 colon 98.3% | SNB-75 CNS 87.8% | SNB-19 CNS 88.7% | U251 CNS 100% | PC-3 prostate 98.8% | UACC-62 melanoma 90% | LOX IMVI melanoma 97.4% | SK-MEL-28 melanoma 105%
